The test system of assay [1] is Zika virus NS2B-NS3 protease (linked construct). Nature of the assay: Primary screen NINDS Rhodamine qHTS for Zika virus inhibitors (AID 1347160). Note: nearly all actives have a fitted effect of over 55% in size. Note: potency is the fitted concentration of half-maximal effect. Put shortly:
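Kinetic fluorescence (Ex 480 nm, Em 540 nm) over 15 min with 1.5 microM Rhodamine110 peptide and 25 nM linked protease.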
Background: In qHTS, concentration-response curves come from the screen itself.

Assay [2] is described as follows: Panc-1005 Cancer Cell Toxicity qHTS against the NCATS CANVASS Library (AID 1347349). Note: series mostly up to about 38 µM; nearly all actives have a fitted effect of over 60% in size. The procedure, abridged: (§1)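 ATP content after 72 h treatment, detected by CellTiter-Glo luminescence (15min room-temperature development), reflects cell viability. Wells contained 1000 cells and received compounds at 11 concentrations.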
The nature of assay [3]: SW1088 Cancer Cell Toxicity qHTS against the NCATS CANVASS Library (AID 1347350). Note: nearly all actives have a fitted effect of over 75% in size. Put shortly:
as §1

Assay [4] in a line: COV-362 Cancer Cell Toxicity qHTS against the NCATS CANVASS Library (AID 1347352). Note: series mostly up to about 38 µM. Put shortly: (§2)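 Cells at 1000/well were given compound 4 h after plating in an 11-point series. Viability was read by CellTiter-Glo luminescence after 72 h at 37 degrees C.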
Assay [5] can be described thus: A2780 Cisplatin Sensitive Ovarian Cancer Cell Toxicity qHTS against the NCATS CANVASS Library (AID 1347353). Note: nearly all actives have a fitted effect of over 60% in size. The procedure, abridged:
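A2780 cells, 750/well, settled 4 h at 37 °C, then treated with an 11-point compound series for 72 h. Viability was read as ATPLite luminescence after 10 min at room temperature, with bortezomib as control.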

A short description of assay [6]: UWB1.289-WTBRCA1 Cancer Cell Toxicity qHTS against the NCATS CANVASS Library (AID 1347354). The procedure, abridged:
as §2

Assay [7] is described as follows: HEK-293 Cancer Cell Toxicity qHTS against the NCATS CANVASS Library (AID 1347355). Note: series mostly up to about 46 µM; nearly all actives have a fitted effect of over 65% in size. Put shortly: as §2
For assay [8], the system named is NAD(P)H diaphorase (Clostridium kluyveri). Briefly: Diaphorse counterscreen qHTS: Assay Interference Panel against the NCATS CANVASS Library (AID 1347362). Note: potency is the fitted concentration of half-maximal effect. Put shortly: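 Counterscreen for coupling-enzyme interference: resorufin fluorescence from resazurin/NADH turnover, read after 5 min at room temperature. Compounds were tested over an 11-point series after 15 min dark preincubation with diaphorase in PBS-Tween.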
(In general: A counterscreen serves to expose hits that act by an unwanted route or on another target.)

The nature of assay [9]: KB-8-5-11 Cancer Cell Toxicity qHTS against the NCATS CANVASS Library (AID 1347364). Note: series mostly up to about 46 µM; nearly all actives have a fitted effect of over 75% in size. Put shortly:
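KB-8-5-11 cells, 500/well in DMEM + 10% FBS, given compounds in an 11-point series. Incubated 72 h at 37 °C. Viability by CellTiter-Glo luminescence. Confirmation also run with 1 uM tariquidar.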

Assay [10] can be described thus: SDT Cancer Cell Toxicity qHTS against the NCATS CANVASS Library (AID 1347365). Note: nearly all actives have a fitted effect of over 60% in size. Note: potency is the fitted concentration of half-maximal effect. The procedure, abridged:
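SDT dog glioma cells (500/well) exposed to an 11-point compound series for 72 hr at 37C, 5% CO2. Cytotoxicity read as ATP content by CellTiterGlo luminescence; bortezomib titration as control.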

A short description of assay [11]: G06 Cancer Cell Toxicity qHTS against the NCATS CANVASS Library (AID 1347368). Note: nearly all actives have a fitted effect of over 60% in size. Note: potency is the fitted concentration of half-maximal effect. The procedure, abridged:
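G06 dog glioma cells, 500 per well, exposed 72 hr at 37C, 5% CO2 to compounds in an 11-point series. Cytotoxicity read as ATP content by CellTiterGlo luminescence.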

Assay [12] concerns the target Nuclear receptor subfamily 1 group I member 3 (Homo sapiens) (UniProt Q14994). Nature of the assay: qHTS for Constitutive Androstane Receptor (CAR) Antagonist screened against the NCATS CANVASS Library (AID 1347372).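 Note: cells stimulated with 50 nM CITCO agonist so inhibition reflects antagonism; luciferase from CYP2B6 promoter reporter driven by hCAR in HepG2 cells; series mostly up to about 46 µM.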 The procedure, abridged: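 HepG2-CYP2B6-hCAR double-stable cells plated, 4hr attach; cpd pin-transferred; CITCO 50 nM final; 24hr 37C/5% CO2; CellTiter-Fluor 1hr (fluorescence), then ONE-Glo luminescence.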

The nature of assay [13]: qHTS for Hypoxia signaling pathway (HIF-1) agonists against the NCATS CANVASS Library (AID 1347375). The procedure, abridged:
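HRE-bla ME-180 cells (0.5% dialyzed FBS) were pre-incubated 5 hrs at 37C, then exposed to compounds in an 11-point series for 17 hrs. Read-out was CCF4-AM beta-lactamase FRET (460/530 nm emissions), with CellTiter-Glo viability in the same wells.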

Assay [14] can be described thus: DH5-alpha competent E. coli microbial cell viability qHTS against the NCATS CANVASS Library (AID 1347377). Particulars: outcome: dose series up to 46.1 µM unless noted. Put shortly:
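DH5-alpha E. coli suspension was exposed to an 11-point compound series overnight at 37 °C. Viable cells quantified by ATP luminescence (BacTiter-Glo) after 20 min at room temperature.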

Assay [15] in a line: qHTS for Activators of p53 Stress Response Pathway screened against the NCATS CANVASS Library (AID 1347388). The procedure, abridged:
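Beta-lactamase reporter driven by p53 response elements in HCT-116 cells, read as the 460 nm/530 nm emission ratio after CCF4 loading, following 16 h of exposure to an 11-point series. Cell viability was measured in the same wells by CellTiter-Glo luminescence.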

A short description of assay [16]: qHTS assay for small molecule disruptors of mitochondrial membrane potential screened against the NCATS CANVASS Library (AID 1347389). Put shortly:
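HepG2 cells (2,000/well) plated overnight, then exposed to compounds in 11-point qHTS series for 1 h at 37C before 30 min Mito-MPS dye; depolarization read as fall in red aggregate (590 nm) to green monomer (535 nm) fluorescence.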

Assay [17] is described as follows: qHTS for activators of Nrf2/ARE signaling pathway screened against the NCATS CANVASS Library (AID 1347391). Note: nearly all actives have a fitted effect of over 60% in size. Put shortly: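 ARE-bla HepG2 beta-lactamase reporter cells exposed to compounds for 16 h at 37C; CCF4 substrate 2 h, fluorescence at ex 405 nm, em 460/530 nm. Viability by CellTiter-Glo luminescence.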
Assay [18] can be described thus: qHTS for activators of dead-cell proteases activity screened against the NCATS CANVASS Library (AID 1347392).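 Note: luminescence from protease leaking out of membrane-damaged cells cleaving impermeant substrate; rising signal means more cytotoxicity.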 The procedure, abridged: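 Compounds are pin-transferred onto attached HepG2 cells, giving 11 final concentrations. After 5 h at 37C, AAF-aminoluciferin reagent is added and luminescence is recorded at room temperature.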
The nature of assay [19]: qHTS for inhibitors of Wild type Zika virus screened against the NCATS CANVASS Library (AID 1347396).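 Note: ATP luminescence of surviving cells so rescue from viral cell killing; series mostly up to about 46 µM.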 Put shortly: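 Protection against wild-type Zika cytopathic effect is measured in African green monkey Vero 766 cells exposed to an 11-point compound series. Surviving cells are quantified by CellTiter Glo luminescence after 72 h.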
A short description of assay [20]: Redox Reaction Profiling qHTS: Assay Interference Panel against the NCATS CANVASS Library (AID 1347401). Note: potency is the fitted concentration of half-maximal effect. The procedure, abridged:
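Cell-free redox surrogate: 5 uM resazurin + 200 uM DTT, 50 mM HEPES pH 7.3/50 mM NaCl; cpds pinned, 11-pt qHTS; Ex525/Em598 read t0 and t=15 min, dark.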

Results filed as inconclusive are left out. Active and inactive are the calls of the source. Calls come from the whole dose curve; as a rule, active = well fitted curve in the direction sought with a large enough effect; inconclusive = small, poorly fitted or top-dose-only effect, or another doubt; inactive = no such curve, though single readings can be large; an effect the other way counts as inactive or inconclusive.

Results on five compounds are retold here after PubChem BioAssay (NCATS).

Nuclear receptor subfamily 1 group I member 3 (Homo sapiens), sequence (Q14994 whole entry, looked up): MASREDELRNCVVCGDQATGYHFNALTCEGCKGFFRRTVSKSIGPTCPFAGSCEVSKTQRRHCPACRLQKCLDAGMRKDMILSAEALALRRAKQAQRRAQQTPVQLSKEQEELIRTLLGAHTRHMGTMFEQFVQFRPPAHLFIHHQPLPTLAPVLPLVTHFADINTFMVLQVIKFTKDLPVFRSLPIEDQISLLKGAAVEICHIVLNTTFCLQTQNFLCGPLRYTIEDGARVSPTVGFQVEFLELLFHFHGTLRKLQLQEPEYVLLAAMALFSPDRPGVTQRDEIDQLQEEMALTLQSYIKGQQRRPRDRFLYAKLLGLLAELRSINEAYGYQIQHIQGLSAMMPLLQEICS

Consider `CS/C=C/C(N)=O`, for which the Potency entry in assay [1], in assay [2], in assay [3], in assay [4], in assay [5] and in [6] was “inactive” throughout. Further, the Potency entry in [7], in assay [8], in [9], in assay [10], in assay [11] and in [12] was “inactive” in each case. The Potency entry in assay [13], in assay [15], in [16], in [17], in [18] and in assay [19] was “inactive” throughout. Further, the Potency result in assay [20] is “inactive”. For the same compound, the outcome in assay [14] was inactive.
For `CC12C[C@]3(O)O[C@@H](O1)[C@]1(COC(=O)c4ccccc4)[C@@H]3CC21OC1OC(CO)C(O)C(O)C1O` (stereo not given in full), the Potency entry in [1], in assay [2], in assay [3], in [4], in assay [5] and in assay [6] was “inactive” in each case. Further, the Potency entry in assay [7], in assay [8], in assay [9], in [10], in [12] and in [13] was “inactive” throughout. In addition, the Potency result in [15], in [16], in [17], in [18], in assay [19] and in assay [20] was “inactive” in each case. In [14], the result was inactive.
With `COc1ccc(CCCc2cc(O)c(OC)c(O)c2)c(O)c1O`, the Potency was 11 µM (active) in [1]; 21.6 µM (active) in assay [8]; 0.166 µM (active) in assay [10]; 0.0148 µM (active) in [11]; 21.5 µM (active) in assay [20]. The Potency entry in [2], in [3], in assay [4], in [5], in [6] and in assay [9] was “inactive” throughout. The Potency entry in assay [12], in assay [13], in assay [15], in [18] and in assay [19] was “inactive” throughout. The compound was called inactive in [14].
Consider `O=C(O)Cc1c[nH]c2ccccc12`, for which the Potency result in [1], in assay [2], in assay [3], in [4], in assay [5] and in assay [6] was “inactive” throughout. Besides, the Potency entry in assay [7], in [8], in [9], in assay [10], in [12] and in assay [13] was “inactive” in each case. Also, the Potency entry in [15], in assay [16], in assay [17], in [18], in [19] and in assay [20] was “inactive” each time. Besides, the call in [14] was inactive.
Consider `OCc1ccc2ocnc2c1`, for which the Potency result in [1], in [2], in assay [3], in assay [4], in assay [5] and in [6] was “inactive” throughout. Besides, the Potency entry in [7], in assay [8], in assay [9], in assay [10], in [11] and in [12] was “inactive” each time. The Potency result in assay [13], in assay [15], in assay [16], in assay [17], in assay [18] and in assay [19] was “inactive” throughout. Also, the Potency result in [20] was “inactive”. Moreover, in [14], the result was inactive.
